Assay results as given in PubChem BioAssay (NCATS).
Records with an inconclusive call do not appear. Activity calls are given as the source filed them. Calls come from the whole dose curve; as a rule, active = well fitted curve in the direction sought with a large enough effect; inconclusive = small, poorly fitted or top-dose-only effect, or another doubt; inactive = no such curve, though single readings can be large; an effect the other way counts as inactive or inconclusive.

Tests used:
[1] = HPAF-II 18hr Apoptosis Induction qHTS against the NCATS CANVASS Library (AID 1347360); conditions: HPAF-II caspase-3/7 luminescence; series mostly up to 46.1 µM
Outline: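 Seed HPAF-II cells at 500/well in DMEM + 10% FBS, pin-transfer compounds, incubate 18 hours at 37 degrees C/5% CO2, add Caspase-Glo 3/7 reagent, wait 15 min, read luminescence.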

[2] = HEK293 12hr Apoptosis Induction qHTS against the NCATS CANVASS Library (AID 1347361); conditions: HEK293 caspase-3/7 Caspase-Glo luminescence; series mostly up to 46.1 µM
Outline: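 Cells are seeded, dosed with an 11-point compound series and incubated 12 hours. Caspase-3/7 activity is detected by luminescent DEVD-substrate reagent after 15 minutes at room temperature.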

[3] = tested on: NAD(P)H diaphorase (Clostridium kluyveri); experiment: Diaphorse counterscreen qHTS: Assay Interference Panel against the NCATS CANVASS Library (AID 1347362); conditions: Diaphorase enzyme, resazurin to resorufin fluorescence; series mostly up to 57.5 µM
Outline: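 Clostridium kluyveri diaphorase in PBS + 0.01% Tween-20 preincubated 15 min with compounds. Resazurin and NADH then added for 5 min at room temperature in the dark; resorufin fluorescence read (ex 525, em 598).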

[4] = target: Luciferin 4-monooxygenase (Photinus pyralis) (UniProt P08659); experiment: Firefly luciferase counterscreen qHTS: Assay Interference Panel against the NCATS CANVASS Library (AID 1347363); conditions: purified firefly luciferase, luminescence inhibition, 5 min; series mostly up to 57.5 µM
Chain of Luciferin 4-monooxygenase (Photinus pyralis) (P08659 whole entry, looked up): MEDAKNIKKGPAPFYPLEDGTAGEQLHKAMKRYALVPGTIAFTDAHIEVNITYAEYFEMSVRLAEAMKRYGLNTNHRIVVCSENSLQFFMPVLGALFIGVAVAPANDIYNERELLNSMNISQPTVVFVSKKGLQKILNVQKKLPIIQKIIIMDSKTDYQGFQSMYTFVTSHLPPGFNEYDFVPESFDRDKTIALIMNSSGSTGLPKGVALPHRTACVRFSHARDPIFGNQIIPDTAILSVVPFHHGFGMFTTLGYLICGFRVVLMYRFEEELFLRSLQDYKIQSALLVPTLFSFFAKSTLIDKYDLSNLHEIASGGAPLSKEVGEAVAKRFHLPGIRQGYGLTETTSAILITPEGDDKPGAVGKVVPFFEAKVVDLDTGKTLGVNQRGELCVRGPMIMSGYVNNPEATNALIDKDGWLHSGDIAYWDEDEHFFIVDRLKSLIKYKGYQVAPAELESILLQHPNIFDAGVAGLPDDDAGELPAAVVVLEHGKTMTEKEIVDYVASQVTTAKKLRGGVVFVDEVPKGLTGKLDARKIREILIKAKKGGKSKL
Source text: Natural products and their derivatives continue to be wellsprings of nascent therapeutic potential. However, many laboratories have limited resources for biological evaluation, leaving their previously isolated or synthesized compounds largely or completely untested. To address this issue, the Canvass library of natural products was assembled (https://tripod.nih.gov/canvass), in collaboration with academic and industry researchers, for quantitative high-throughput screening (qHTS) across a diverse set of cell-based and biochemical assays. The pure (>85% purity by liquid chromatography/mass spectrometry [LC/MS]) Canvass library of 346 natural products were submitted by 45 academic laboratories and companies around the world. […] The library was formatted into 1536-well plates and evaluated in 50 qHTS (in an 11-pnt concentration series) bioassays with broad scope of disease-relevant mechanisms. The resulting data set from 50 different assays was then systematically analyzed to identify overall trends and specific natural products with interesting biological activities. […] The assay measures the relative levels of luminescence, to identify compounds that inhibit the activity of luciferase. […]
Luciferase Interference counterscreen protocol 1. […] Luminescence signal was acquired via the ViewLux plate reader (PerkinElmer) using a clear emission filter and a 2 second exposure, 2x binning settings.

[5] = KB-8-5-11 Cancer Cell Toxicity qHTS against the NCATS CANVASS Library (AID 1347364); conditions: KB-8-5-11 MDR cells viability, CellTiter-Glo, 72 h; at 46.1 µM (top of the series); note: nearly all actives have a fitted effect of over 75% in size
Outline: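 Natural products were titrated in 11 points onto KB-8-5-11 cells, 500 per well, and cytotoxicity was scored from CellTiter-Glo luminescence after 72 hr culture.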

[6] = SDT Cancer Cell Toxicity qHTS against the NCATS CANVASS Library (AID 1347365); conditions: SDT dog glioma viability, ATP luminescence, 72 h; at 46.1 µM (top of the series); note: nearly all actives have a fitted effect of over 60% in size
Outline: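 Dispense 500 SDT cells per well; pin-transfer compounds; incubate 72 hr at 37C, 5% CO2, 95% RH; add CellTiterGlo and read luminescence.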

[7] = KB-3-1 Cancer Cell Toxicity qHTS against the NCATS CANVASS Library (AID 1347366); conditions: KB-3-1 viability, CellTiter-Glo luminescence, 72 h; series mostly up to 46.1 µM; note: nearly all actives have a fitted effect of over 75% in size
Outline: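 Luminescence from CellTiter-Glo (10 min, room temperature) measured KB-3-1 viability after 72 hr compound exposure at 37C. Cells were seeded at 500/well and tested in an 11-point series.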

[8] = qHTS for ATAD5 Agonist screened against the NCATS CANVASS Library (AID 1347367); conditions: HEK293T ATAD5-luciferase reporter, luminescence, 16 h; series mostly up to 46.1 µM;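 note: luciferase reporter driven by ATAD5 which rises upon DNA damage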
Outline: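 HEK293T-ATAD5 luc reporter; 2000 cells/well; 5hr settle; cpd 11-pt qHTS; 16hr 37C 5% CO2 dark; viability by CellTiter-Fluor (AFC fluorescence); then luciferase luminescence, 30min RT.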

[9] = G06 Cancer Cell Toxicity qHTS against the NCATS CANVASS Library (AID 1347368); conditions: G06 dog glioma cells, viability ATP luminescence, 72 h; at 46.1 µM (top of the series); note: nearly all actives have a fitted effect of over 60% in size
Outline: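 Cytotoxicity toward canine glioma G06 cells is scored from cellular ATP via luminescence after 72 hr compound exposure at 500 cells/well.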

[10] = MCF7 Cancer Cell Toxicity qHTS against the NCATS CANVASS Library (AID 1347369); conditions: MCF7 viability, ATP luminescence (CellTiter-Glo), 72 h; series mostly up to 46 µM
Outline: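 Cells seeded at 500/well, then compound pinned. Plates incubated 72 hr at 37C, 5% CO2. CellTiterGlo added; luminescence read.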

Measured: outcome

NCC(O)c1ccc(O)cc1 (stereo not given)
inactive: all assays above
